Screens: PubChem, National Center for Advancing Translational Sciences (NCATS)
Compounds with a hit are over-represented: about 4.7% of the library has one in this group of screens.
D1 PAM: Potentiators of Human D1 Dopamine Receptor: qHTS | HEK293 TREx D1 cells, calcium flux, dopamine EC20 potentiation | potentiation, % at 10 µM | 360,000 tested, 0.036% active; in the data active means potentiation above about 30%
Target sequence (P21728 whole entry, looked up): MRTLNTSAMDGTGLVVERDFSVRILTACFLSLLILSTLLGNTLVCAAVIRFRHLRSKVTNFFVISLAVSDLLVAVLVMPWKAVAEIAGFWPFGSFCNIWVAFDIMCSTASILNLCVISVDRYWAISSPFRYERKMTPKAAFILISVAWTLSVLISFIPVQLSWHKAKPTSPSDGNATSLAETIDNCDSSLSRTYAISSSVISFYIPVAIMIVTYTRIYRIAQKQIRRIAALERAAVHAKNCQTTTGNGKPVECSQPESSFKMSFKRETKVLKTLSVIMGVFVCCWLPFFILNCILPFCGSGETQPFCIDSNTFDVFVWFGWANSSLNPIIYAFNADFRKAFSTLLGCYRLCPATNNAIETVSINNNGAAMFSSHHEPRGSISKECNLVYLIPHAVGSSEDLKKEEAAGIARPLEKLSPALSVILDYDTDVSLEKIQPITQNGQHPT
D1 agonist: Allosteric Agonists of the Human D1 Dopamine Receptor: qHTS; D(1A) dopamine receptor (Homo sapiens), P21728; HEK293 T-REx D1 cells, calcium flux, agonist mode; activation, % at 2 µM; 360,000 tested, 1% active; AID 504660, 2011
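Inducible HEK293 T-REx D1 cells, force-coupled to calcium signalling, were plated at 4000 cells/well with tetracycline and held overnight at 30 C. After no-wash calcium dye loading, compound-evoked calcium rise over 180 s flagged agonists.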
TRHR PAM: qHTS for Small Molecule Agonists and Allosteric Enhancers of Human TRH Receptor: Primary Screen for Enhancers; Thyrotropin-releasing hormone receptor (Homo sapiens), P34981; TRHR cells, fluo-8 calcium fluorescence, EC20 TRH enhancement; enhancement, % at 2 µM; 360,000 tested, 0.66% active; AID 493056, 2011; in the data active means enhancement above about 30%
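Enhancer read-out: after compound pinning and an initial kinetic agonist-mode read, an EC20 of TRH (10 nM final) was injected and fluo-8 calcium signal (Ex 480/Em 530) followed at 1 s/cycle for 100 cycles in TRHR-expressing cells.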
TRHR agonist: qHTS for Small Molecule Agonists and Allosteric Enhancers of Human TRH Receptor: Primary Screen for Agonists; TRHR cells, calcium flux fluo-8, FDSS agonist mode; activation, % at 2 µM; 360,000 tested, 0.18% active
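TRHR-expressing cells, plated overnight in medium with 10% serum, were loaded with fluo-8 calcium dye at room temperature. After a 10 s baseline, library compound was pin-added and calcium release was recorded kinetically (ex 480/em 530) as agonist response.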
D1 antag: Antagonist of Human D 1 Dopamine Receptor: qHTS; D(1A) dopamine receptor (Homo sapiens), P21728; HEK293 TREx D1 cells, calcium flux, dopamine EC80; stronger effect = lower value; activity change, negative = inhibition, % at 10 µM; 360,000 tested, 3.2% active; AID 504652, 2011; in the data active means activity change below about -30%
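Allosteric or orthosteric antagonism assessed as attenuation of the calcium response to EC80 dopamine, added 180 s after compound, in induced HEK293 Trex D1 cells loaded with no-wash calcium dye.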
Numbers stand for hits; ! = a repeat was not active. Unless noted, no stated cut-off is given here; in the data, active means activation above about 30%; inactive means the rest.

N#C/C(=C/c1ccc(-c2ccccc2[N+](=O)[O-])o1)C(N)=O was read as D1 PAM inactive, D1 agonist inactive, TRHR PAM inactive, TRHR agonist inactive and D1 antag -41.
Cc1ccc(NC(=S)N2CCC(N(C)CC3CCCO3)CC2)cc1C (configuration not stated) was read as D1 PAM inactive, D1 agonist inactive, TRHR PAM 31, TRHR agonist inactive and D1 antag inactive.
COc1ccc(NS(=O)(=O)c2cc(NC(=O)c3cccs3)ccc2N2CCOCC2)cc1 was read as D1 PAM inactive, D1 agonist inactive, TRHR PAM inactive, TRHR agonist inactive and D1 antag inactive.
`COc1ccccc1Cc1noc(COc2cccc(C)c2C)n1` gave D1 PAM inactive, D1 agonist inactive, TRHR PAM inactive, TRHR agonist inactive and D1 antag -78.
O=C(Nc1ccncc1)Nc1ccc(F)c(Cl)c1 was read as D1 PAM inactive, D1 agonist inactive, TRHR PAM 36, TRHR agonist inactive and D1 antag inactive.
CC(C)[C@H](NC(=O)c1ccccc1Br)C(=O)OCc1nc2ccsc2c(=O)[nH]1 was read as D1 PAM inactive, D1 agonist inactive, TRHR PAM inactive, TRHR agonist inactive and D1 antag -30.
For CCOC(=O)c1ccc2c(c1)N(Cc1ccc(F)cc1Cl)C(=O)c1ccccc1S2 the results were D1 PAM inactive, D1 agonist inactive, TRHR PAM inactive, TRHR agonist inactive and D1 antag inactive.
For O=C(Nc1ccc(C(F)(F)F)cc1)C1CCN(c2cnccn2)CC1 the results were D1 PAM inactive, D1 agonist inactive, TRHR PAM inactive, TRHR agonist inactive and D1 antag -56!.
COc1ccc(NC(=O)c2cc(C(C)=O)n3ccccc23)cc1 was read as D1 PAM inactive, D1 agonist inactive, TRHR PAM inactive, TRHR agonist inactive and D1 antag inactive.
COc1ccc2oc(-c3ccccc3)c(C(=O)N(C)C)c2c1 was read as D1 PAM inactive, D1 agonist inactive, TRHR PAM inactive, TRHR agonist inactive and D1 antag -70.0.
For Cc1cc(Cl)ccc1NC(=O)C1CCN(S(=O)(=O)c2ccc3[nH]c(=O)ccc3c2)CC1 the results were D1 PAM inactive, D1 agonist inactive, TRHR PAM inactive, TRHR agonist inactive and D1 antag inactive.
CCOc1ccccc1C1CC(=O)NC(SCC)=C1C#N (configuration not stated) was read as D1 PAM inactive, D1 agonist inactive, TRHR PAM 34, TRHR agonist inactive and D1 antag inactive.
Screening COc1ccc(-n2ccnc(NCc3ccccc3OC)c2=O)cc1 returned D1 PAM inactive, D1 agonist inactive, TRHR PAM inactive, TRHR agonist inactive and D1 antag inactive.
Screening COc1ccc2c(c1)O/C(=C\c1ccccc1C)C2=O returned D1 PAM inactive, D1 agonist inactive, TRHR PAM inactive, TRHR agonist inactive and D1 antag inactive.
`COc1ccc2nc(N3C(=O)CNC3=S)sc2c1` gave D1 PAM inactive, D1 agonist inactive, TRHR PAM inactive, TRHR agonist inactive and D1 antag -40.
Cc1ccc(Cn2c(=O)c3cccnc3n(CC(=O)Nc3cc(Cl)ccc3C)c2=O)cc1 was read as D1 PAM inactive, D1 agonist inactive, TRHR PAM inactive, TRHR agonist inactive and D1 antag inactive.
`O=C(O)c1ccccc1C(=O)c1ccc(Br)s1` gave D1 PAM inactive, D1 agonist inactive, TRHR PAM inactive, TRHR agonist inactive and D1 antag -34.
COc1ccc(CNC(=O)c2ccc(S(=O)(=O)N3CCOCC3)cc2)cc1 was read as D1 PAM inactive, D1 agonist inactive, TRHR PAM inactive, TRHR agonist inactive and D1 antag inactive.
`O=c1c2oc3ccccc3c2n(Cc2ccc(Cl)cc2)c(=O)n1Cc1ccco1` gave D1 PAM inactive, D1 agonist inactive, TRHR PAM inactive, TRHR agonist inactive and D1 antag inactive.
